Data on 65 compounds can be found in publication PMC4336329 (PLoS ONE, 2015).

SMILES strings stand for the structures. Out of some 310,000 compounds screened, about 14,000 (4.5%) showed an effect of 50% or more. The effect is printed as a negative number. The full list was thinned out, with strong results kept by preference.
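Also: peak tail current of the secondary pulse compared with the same well before compound.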

human ether-à-go-go-related gene (hERG) potassium channel, sequence (Q12809 whole entry, looked up): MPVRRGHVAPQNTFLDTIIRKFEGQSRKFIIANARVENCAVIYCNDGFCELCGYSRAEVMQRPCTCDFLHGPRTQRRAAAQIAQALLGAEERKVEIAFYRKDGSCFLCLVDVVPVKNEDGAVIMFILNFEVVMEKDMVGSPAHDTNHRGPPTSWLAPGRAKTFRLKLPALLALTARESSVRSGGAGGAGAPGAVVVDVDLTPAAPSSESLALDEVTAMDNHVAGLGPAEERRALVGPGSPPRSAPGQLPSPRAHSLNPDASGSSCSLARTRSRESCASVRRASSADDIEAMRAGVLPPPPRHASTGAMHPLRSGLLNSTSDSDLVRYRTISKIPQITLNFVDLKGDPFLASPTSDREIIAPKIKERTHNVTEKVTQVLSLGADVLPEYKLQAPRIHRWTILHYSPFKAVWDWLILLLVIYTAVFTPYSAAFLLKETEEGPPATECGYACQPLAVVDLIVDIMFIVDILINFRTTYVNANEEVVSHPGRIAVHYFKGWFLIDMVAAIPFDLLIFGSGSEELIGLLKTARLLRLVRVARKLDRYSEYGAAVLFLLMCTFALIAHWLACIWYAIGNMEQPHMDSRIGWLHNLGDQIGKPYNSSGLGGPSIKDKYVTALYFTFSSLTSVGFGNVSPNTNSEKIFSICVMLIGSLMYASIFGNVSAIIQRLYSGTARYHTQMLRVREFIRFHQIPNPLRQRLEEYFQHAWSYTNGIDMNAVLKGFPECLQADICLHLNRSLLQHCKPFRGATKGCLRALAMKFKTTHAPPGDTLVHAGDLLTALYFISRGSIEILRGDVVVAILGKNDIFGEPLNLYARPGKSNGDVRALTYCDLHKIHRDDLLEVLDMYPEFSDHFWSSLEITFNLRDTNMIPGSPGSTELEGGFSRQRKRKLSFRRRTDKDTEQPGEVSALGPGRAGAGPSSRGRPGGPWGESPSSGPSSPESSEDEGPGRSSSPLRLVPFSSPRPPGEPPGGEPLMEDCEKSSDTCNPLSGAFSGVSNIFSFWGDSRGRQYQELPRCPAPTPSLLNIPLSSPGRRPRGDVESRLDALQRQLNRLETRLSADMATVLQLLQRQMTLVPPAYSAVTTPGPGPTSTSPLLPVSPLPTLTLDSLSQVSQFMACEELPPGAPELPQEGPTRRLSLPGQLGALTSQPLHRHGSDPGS

This assay addresses human ether-à-go-go-related gene (hERG) potassium channel (human, UniProt Q12809). Put plainly: primary screen, population patch clamp on CHO cells stably expressing hERG; higher = less effect of the substance.
Take `CN(CCO)C(=O)c1ccc(-c2nn(C)c(=O)c3ccccc23)cc1`: the “hERG current change (%, negative = inhibition) at 10uM” value is 10.9%.
For `CC1(C)CC2CC(C)(CN2C(=O)COC(=O)CNC(=O)c2ccc(Cl)c(Cl)c2)C1` (centres unmarked), the “hERG current change (%, negative = inhibition) at 10uM” value is reported as -20.9%.
Turning to `Cc1ccc(S(=O)(=O)c2cnc(-c3ccccc3)nc2N2CCCCC2)cc1`, the “hERG current change (%, negative = inhibition) at 10uM” value is on record as 25.7%.
Then `Cc1ccccc1NC(=S)NC(NC(=O)CF)C(Cl)(Cl)Cl` (centres unmarked), with 2.77%.
As for `Cc1ccc(S(=O)(=O)CC(=O)N2CCCC2)cc1`, the “hERG current change (%, negative = inhibition) at 10uM” value is reported as -0.506%.
Then `O=P(O)(CCc1ccccc1)CN1CCCCC1`, with 10.9%; and `CCOc1cc(S(=O)(=O)N(CC)CC)ccc1Br`, with -11.8%; and `Cc1sc(NC(=O)c2ccco2)c(CN2CCCCC2)c1C`, with -49.9%.
Under `CCOC(=O)c1cnc(SC)nc1Oc1cccc(NS(=O)(=O)c2ccc(F)cc2)c1` stands -71.2%.
For the compound `CCN(CC)CCNC(=O)c1cc(S(=O)(=O)N2CCc3ccccc32)cn1C`, the “hERG current change (%, negative = inhibition) at 10uM” value was -66.1%.
For `Cc1ccc(C(O)(C(=O)NNS(=O)(=O)c2ccc(C)cc2)c2ccc(C)cc2)cc1`, the “hERG current change (%, negative = inhibition) at 10uM” value is on record as -5.55%.
Then `COc1ccc(C)cc1Nc1n[n+](-c2ccccc2)c(-c2cccc(Cl)c2Cl)s1.[Cl-]`, with 10%; and `COc1cccc(C2=CC(=O)C[C@H](c3ccc(F)cc3)C2)c1`, with -14.9%.
Take `Cc1ccc(NC(=O)N(C2=NCC(C)S2)c2ccccc2)cc1` (centres unmarked): the “hERG current change (%, negative = inhibition) at 10uM” value is 16.3%.
Take `CCCCc1ccc(NC(=O)CC(C)C)cc1`: the “hERG current change (%, negative = inhibition) at 10uM” value came out at -6.78%.
Take `CC(C)CCn1c(CN2CCN(c3cccc(Cl)c3)CC2)nc2c1c(=O)n(C)c(=O)n2C`: the “hERG current change (%, negative = inhibition) at 10uM” value is -5.6%.
Regarding `O=C(NC(=S)N1CCN(c2ccc(Cl)cc2[N+](=O)[O-])CC1)c1cccs1`, the “hERG current change (%, negative = inhibition) at 10uM” value is listed as -30%.
Under `CC(C)n1nc(C(=O)Oc2ccc(Cl)cc2)c2ccccc2c1=O` stands 5.39%.
Then `COc1ccc(-c2cn(Cc3cccc(OC)c3)nn2)cc1`, with -0.524%.
For the compound `Cc1ccc(C)n1NC(=O)c1cccs1`, the “hERG current change (%, negative = inhibition) at 10uM” value amounted to 9.98%.
Take `CCn1c(=O)c2sccc2n2c(CCCC(=O)N3CCN(c4ccccn4)CC3)nnc12`: the “hERG current change (%, negative = inhibition) at 10uM” value is recorded as -17.6%.
Turning to `O=C(CCc1ccc(Oc2cc([N+](=O)[O-])cc([N+](=O)[O-])c2)cc1)N1CCCCCC1`, the “hERG current change (%, negative = inhibition) at 10uM” value was -30.2%.
Turning to `CCOCCCNCc1cc(Cl)ccc1OCC.Cl`, the “hERG current change (%, negative = inhibition) at 10uM” value stood at -11.8%.
Then `O=C(CN1C(=O)c2ccc([N+](=O)[O-])cc2C1=O)Nc1cc(S(=O)(=O)N2CCOCC2)ccc1Cl`, with -60.8%; and `Oc1ccc(Cl)cc1C1=NNC(c2cccs2)C1` (centres unmarked), with 9.76%; and `N/C(=N\OC(=O)Cc1ccc([N+](=O)[O-])cc1)c1ccc([N+](=O)[O-])cc1`, with -24.4%.
Under `COc1ccc(C(=O)C2CCCN(Cc3ccc4nonc4c3)C2)c(C)c1` (centres unmarked) stands -20.3%; under `CCN1CCN(Cc2cccnc2)CC1`, 17.1%.
Take `COc1ccc2cc3cc(C(=O)NCCN4CCN(Cc5ccccc5)CC4)oc3nc2c1`: the “hERG current change (%, negative = inhibition) at 10uM” value is -71.8%.
`Cc1nnc(N2CCC(C(=O)N3CCCCCC3)CC2)c2nn(-c3ccc(Cl)cc3)c(C)c12`: the “hERG current change (%, negative = inhibition) at 10uM” value is given as -65.2%.
Under `Cc1ccccc1NC(=S)N(CCN(C)C)C(C)c1ccco1` (centres unmarked) stands -12.1%; under `CN1CCN(Cc2nnc(-c3ccccc3)o2)CC1`, 22.7%.
Under `Cc1ccc(-c2noc(C3CCCN(C(=O)c4cccc([N+](=O)[O-])c4)C3)n2)o1` (centres unmarked) stands -65%.
Turning to `Cc1cccc(-c2nc(CN3CCCC(C(=O)NC4CCCCC4)C3)c(C)o2)c1` (centres unmarked), the “hERG current change (%, negative = inhibition) at 10uM” value is recorded as -60.4%.
Then `Cc1nc2c3cc(Cl)ccc3n(CCN3CCOCC3)c2s1`, with -52.2%.
As to `CCC(=NCCc1c[nH]c2ccccc12)c1c(O)n(C)c(=O)n(C)c1=O`, the “hERG current change (%, negative = inhibition) at 10uM” value is reported as -10.8%.
As for `CCOc1ccc(S(=O)(=O)n2ccnc2C)cc1`, the “hERG current change (%, negative = inhibition) at 10uM” value is 14.5%.
Then `COCCCNC(=O)CCc1nnc2ccc(N3CCC(C)CC3)nn12`, with 10.9%; and `CCCCC(CC)C(=O)Nc1cc(C(=O)NCc2ccc(C)cc2)ccc1N1CCC2(CC1)CC(c1cccc(Br)c1)=NO2` (centres unmarked), with 17.6%; and `Cc1nn(CC(=O)NCCCN2CCCCC2)c(=O)c2cc(-c3ccccc3)nn12`, with -49.4%.
Under `O=C(c1ccc(-c2cccc(Cl)c2)o1)N1CCN(c2ccc([N+](=O)[O-])cc2)CC1` stands -58.9%.
In the case of `CCn1c(SCC(=O)Nc2ccc(OC)cc2)nnc1-c1ccco1`, the “hERG current change (%, negative = inhibition) at 10uM” value was -22.3%.
`CCCn1c(SCC(=O)NC2CC2)nnc1-c1ccccn1`: the “hERG current change (%, negative = inhibition) at 10uM” value came out at -2.29%.
As for `O=C1CCC([N+](=O)[O-])C(c2ccc(-c3ccccc3)cc2)N1` (centres unmarked), the “hERG current change (%, negative = inhibition) at 10uM” value was -11.3%.
With `O=C(O)COc1ccc(/C=C2/SC(=S)N(Cc3ccccc3)C2=O)cc1`, the “hERG current change (%, negative = inhibition) at 10uM” value is 17.3%.
`CC1Cc2ccccc2N1C(=O)c1cc2sccc2n1Cc1ccc(F)cc1` (centres unmarked): the “hERG current change (%, negative = inhibition) at 10uM” value is listed as 12.3%.
In the case of `CCOc1ccc(C(=O)CCC(=O)NC(CC(C)C)C(=O)OC)cc1` (centres unmarked), the “hERG current change (%, negative = inhibition) at 10uM” value is listed as -2.17%.
`Cc1cc(C(=O)Nc2ccccc2N2CCOCC2)c2ccccc2n1`: the “hERG current change (%, negative = inhibition) at 10uM” value is recorded as -15.5%.
Then `COc1ccccc1NC(=O)Cn1c(C)nc2c(sc(=S)n2Cc2ccco2)c1=O`, with -32.6%.
Then `Cc1ccc(CN2CCN(Cc3ccc(-n4cccn4)cc3C)CC2CCO)cc1` (centres unmarked), with -78.6%.
With `Fc1ccc(-c2cc(C(F)(F)F)n3ncnc3n2)cc1`, the “hERG current change (%, negative = inhibition) at 10uM” value came to 26.8%.
Under `CCCCC1C(=O)N(c2ccccc2)N(c2ccc(O)cc2)C1=O` (centres unmarked) stands -9%; under `COc1ccc(CCC(=O)Nc2nc3ccccc3[nH]2)cc1OC`, -55.7%.
As to `Br.CCCCCCN1Cc2ccccc2C1`, the “hERG current change (%, negative = inhibition) at 10uM” value is reported as -39.3%.
On to `CN1C(C(=O)NCc2cccc(C(F)(F)F)c2)CC2Cn3c(nc4ccccc43)C21` (centres unmarked), for which the “hERG current change (%, negative = inhibition) at 10uM” value was determined as -47.4%.
On to `O=C(CN1CCN(Cc2ccccc2)CC1)Nc1nc2ccccc2s1`, for which the “hERG current change (%, negative = inhibition) at 10uM” value is reported as -68.2%.
As to `COc1ccc(CCNC(=O)COC(=O)COc2ccc(Cl)cc2)cc1OC`, the “hERG current change (%, negative = inhibition) at 10uM” value is reported as 7.05%.
On to `COc1ccccc1NC(=O)c1sc2nc(Cc3ccccc3)cc(C(F)(F)F)c2c1N`, for which the “hERG current change (%, negative = inhibition) at 10uM” value is listed as -7.85%.
Under `Cc1ccc(C(CC(=O)N2CCCC2)c2ccccc2)c(O)c1C` (centres unmarked) stands -57.9%; under `C=CCc1ccc(OCCCCNC2CCCC2)c(OC)c1.O=C(O)C(=O)O`, -39.9%.
`C=CCO/N=C/C1C(=O)CC(C)(C)CC1=O`: the “hERG current change (%, negative = inhibition) at 10uM” value was 10.9%.
For the compound `Cc1cc(C(=O)Nn2c(-c3ccncc3)nc3ccccc3c2=O)ccc1[N+](=O)[O-]`, the “hERG current change (%, negative = inhibition) at 10uM” value is given as 31.8%.
Then `CCCc1cc(=O)oc2cc(OCC(=O)NCCCN3CCOCC3)c(Cl)cc12`, with -73%; and `N#Cc1cc2c(=O)n3ccccc3nc2n(Cc2cccnc2)c1=O`, with -21%; and `COc1cccc(-n2cc(C(=O)NCCCOC(C)C)c3ccccc3c2=O)c1`, with -6.95%.
